Bioassay records: PubChem, National Center for Advancing Translational Sciences (NCATS)
gsp antag – antagonizes gsp, the McCune-Albright syndrome mutation. gsp-mutant cells, cAMP HTRF, 30 min. 0.4% of 340,000 active. AID 624288. Potency, µM (titrated, usually from 76.9 µM), inactives show at the highest dose activity change, negative = inhibition, most hits filed as inhibitors; calls by dose curve; cell line not stated here;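 further: intracellular cAMP measured with PDE inhibitor Ro 20-1724 present during compound exposure; potency means the concentration at half of the fitted maximal effect; on the % scale 0 is the no-effect control and ±100 the full control effect; nearly all actives have a fitted effect of over 65% in size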
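HTRF cAMP read-out (cAMP-d2 plus anti-cAMP antibody-K in lysis buffer, 30 min RT). Before lysis, cells are exposed to compounds with […] for 30 min at 37C in DPBS containing Ca/Mg, BSA and Tween 20.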
Pin1 inh – blocks the human prolyl isomerase Pin1 | AID 504891 | Pin1 FP peptide displacement, HiFluor488, 10 min | Potency, µM (top dose mostly 115 µM), inactives show at the highest dose activity, negative = inhibition, most hits filed as inhibitors | 0.009% of 390,000 active; active means well fitted inhibition curve with a large enough effect in the polarisation, with a control signal flat, not every such curve was filed as active; inconclusive means small, poorly fitted or top-dose-only effect, or effect the other way, or a change in a side signal; inactive means no such curve, though single readings can be large or run the other way; the % refers to the polarisation; further: potency means the concentration at half of the fitted maximal effect; on the % scale 0 is the no-effect control and ±100 the full control effect
Target sequence (Q13526 whole entry, looked up): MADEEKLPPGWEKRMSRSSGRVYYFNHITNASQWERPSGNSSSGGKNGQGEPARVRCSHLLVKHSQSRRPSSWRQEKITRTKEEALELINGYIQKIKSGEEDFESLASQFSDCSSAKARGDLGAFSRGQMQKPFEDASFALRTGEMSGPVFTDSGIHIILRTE
TCR activator – activators of T cell receptors; primary human leukocytes, anti-CD3, IL-2 HTRF, 48 h; Potency, µM (doses to about 9.22 µM), for the others: at the top dose activation of IL-2 secretion, usual class: activators; 330,000 tested, under 10 active; AID 504894; active means well fitted activation curve with a large enough effect; inconclusive means small, poorly fitted or top-dose-only effect, or another doubt; inactive means no such curve, though single readings can be large or run the other way; further: % of control where 0% means no effect
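Compounds are tested in HTS on primary human leukocytes co-incubated with a-CD3 beads for 48 hr. IL-2 output is measured by time-resolved FRET.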
TSHR antag – human thyrotropin receptor antagonism; TSHR-expressing cells, TSH-stimulated cAMP HTRF, 2 h; active compounds read low; activity change, negative = inhibition, % at 11.5 µM; 0.2% of 330,000 active; AID 504810;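 active means activity change below a set negative limit, meaning inhibition stronger than a set level, cut at about -70% in these data; inconclusive means activity change between two set negative limits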; further: on the % scale 0 is the no-effect control and ±100 the full control effect
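Freshly harvested TSHR cells receive pin-tooled compound, then EC80 TSH at 4nM final. After 2 hours at 37 deg C, antibody in lysis buffer and cAMP-d2 are added; 30 minutes at ambient temperature precede the HTRF read.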
gsp ag – gsp mutant agonism. Potency, µM (top dose mostly 76.9 µM), for the others: top-dose activation (cAMP increase), hits mostly activators. AID 624287. gsp mutant cells, cAMP HTRF, 30 min. 0.13% of 340,000 active; active means well fitted activation curve with a large enough effect; inconclusive means small, poorly fitted or top-dose-only effect, or another doubt; inactive means no such curve, though single readings can be large or run the other way; cell line not stated here;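 further: phosphodiesterase inhibitor Ro 20-1724 added with compounds to block cAMP breakdown; potency means the concentration at half of the fitted maximal effect; nearly all actives have a fitted effect of over 60% in size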
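Cells in DMEM/10% FBS with G418 were pretreated with compounds in DMSO plus […] (300 uM stock) for 30 min at 37C. cAMP was measured by HTRF (cAMP-d2 plus anti-cAMP antibody-K) after 30 min at room temperature.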
* marks the source's active call; other numbers are inactive results; ? = inconclusive; / = no result shown; [ ] = remark or other dose. Most compounds without a hit are left out; they make up all but 0.63% or so of the library.

SMILES	gsp antag	Pin1 inh	TCR activator	TSHR antag	gsp ag
Cc1ccc(-c2csc(NC(=S)NC(=O)c3ccco3)n2)cc1	1%	0%	-5%[46.1 µM]	-11	-49%
O=C(O)c1cccc(NC2=C(Cl)C(=O)c3ccccc3C2=O)c1	50µM*	?	-1%	-83*	?
CCNC(=S)N1CCN(c2nc(CC)nc3sc4c(c23)CCCC4)CC1	25µM*	-2%	5%	-20	-2%[15.4 µM]
Cc1ccc(NC(=O)CSc2nc3ncc(Br)cc3[nH]2)cc1C	-23%	-3%	-3%	-88*	19%
CC(=O)N1c2ccc(S(=O)(=O)NCCC(=O)Nc3ccccc3C)cc2CC1C (centres undefined)	3%	8%	0%	-133*	6%
COc1cc(OC)c(C#N)c(S(=O)(=O)Cc2ccccc2)c1	-15%	1%	-4%	0	0%
O=C1C2CC=CCC2C(=O)N1c1ccc(NCCc2ccc(O)cc2)c([N+](=O)[O-])c1 (centres undefined)	32µM*	?	0%	-18	10%[15.4 µM]
CCCCNc1nc2c(S(=O)(=O)c3ccccc3)nnn2c2ccccc12	19%	7%	-18%	0	22µM*
Cc1ccc(Cl)cc1N1CCN(C(=O)C2CCN(S(=O)(=O)c3cccnc3)CC2)CC1	?	9%	1%	-5	-1%
COc1cccc(C(=O)Nc2c3c(nn2-c2cccc(C)c2C)CS(=O)C3)c1OC (centres undefined)	-23%	-10%	-3%	-1	25%
Cc1cc(=O)[nH]c(SCC(=O)c2c(N)n(C)c(=O)n(C)c2=O)n1	36%	2%	-2%	18	25µM*
Cc1cc(C)n(C(=O)CNC(=O)c2ccco2)n1	-2%	-8%	/	7	9%
O=C(c1ccc(COc2ccccc2Br)o1)N1CCN(c2ccccn2)CC1	-9%	5%	5%	-36	-9%
O=C(Nc1ccccc1F)c1nc(S(=O)(=O)Cc2ccccc2F)ncc1Cl	/	0%	/	/	/
Cc1nnc(N2C(=O)C(=O)/C(=C(/O)c3ccc4c(c3)CC(C)O4)C2c2ccccc2F)s1 (centres undefined)	-14%	5%	7%	-15	20µM*
COC(=O)C(Cc1ccccc1)NC(=O)c1cc(=O)[nH]c2ccccc12 (centres undefined)	/	5%	-20%	5	-14%[15.4 µM]
CC(C)Cn1c(N)c(C(=O)COC(=O)c2ccncc2)c(=O)n(C)c1=O	5%	4%	-1%	-4	3%
CSc1ccc(CNC(=O)Cn2ccc3cc(S(=O)(=O)N4CCCC4)ccc32)cc1	/	9%	/	/	/
COc1ccc(/C=C2\SC(=S)N(CCCC(=O)Nc3ccccc3C(=O)O)C2=O)cc1OC	35µM*	?	0%	-11	?
COc1ccccc1C(=O)COC(=O)/C=C/c1ccccc1	-5%	0%	-5%	-93*	?
Cc1ccc(C2C(C#N)=C(N)SC(N)=C2C#N)o1	/	/	/	-12	/
CC(NC(=O)C(=O)Nc1c2c(nn1-c1ccccc1)CSC2)c1ccccc1 (centres undefined)	/	8%	/	/	/
CCCCN1C(=O)c2ccc(C(=O)Nc3cccc(C)c3C)cc2C1=O	-18%	2%	-1%	1	-11%
Cc1ccc([N+](=O)[O-])cc1N=Nc1c(C)[nH]n(C(N)=S)c1=O	-11%	-4%	1%	-11	-13%
CC(CNC(=O)c1cc(COc2ccc3ncccc3c2)on1)c1ccccc1 (centres undefined)	32µM*	-6%	-1%	-41	-2%
C[C@H]1CN([C@@H](C)CO)C(=O)c2cc(-c3cccc(C(=O)N(C)C)c3)cnc2O[C@H]1CN(C)C(=O)Cc1ccccn1	/	/	/	/	-12%
O=C(Nc1ccccc1N1CCOCC1)c1ccc(S(=O)(=O)NCc2ccco2)cc1	-8%	0%	-2%	-77*	-10%[15.4 µM]
O=C(c1ccc(C#Cc2ccccc2)o1)N1CCN(c2ccccn2)CC1	35µM*	1%	8%	-28	-15%
